Screening data (PubChem)
Tgondii IFNg = T. gondii growth inhibition with IFN-gamma, primary screen, cell-based | 69,000 compounds, 3.8% hits | activity change, negative = inhibition, % (concentration not given with the values) | Toxoplasma gondii growth in IFN-gamma-treated host cells; active compounds read low; in the data active = activity change below about -70%, passing the limit was not always enough;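 note: host cells are HeLa cells infected with Toxoplasma gondii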
Hits are given with their value; - = inactive; ! = not active in a repeat. This is one part of a sample in which hits are shown more often than they occur.

SMILES	Tgondii IFNg
CCN1C(=O)CCc2cc(NC(=O)c3ccc(C)cc3)ccc21	-
COc1cccc(NC(=O)Nc2ccc(-c3nc(-c4ccc(C)cc4C)co3)cc2)c1	-
CCCCOc1ccc(C(=O)NCCc2sc(-c3cccc(F)c3)nc2C)cc1	-94
Cn1ccnc1CN1CCC2(COCCN(Cc3cccs3)C2)C1 (centres undefined)	-
COc1ccc([C@@H]2CC(=O)c3c(O)cc(O[C@@H]4O[C@H](CO[C@@H]5O[C@@H](C)[C@H](O)[C@@H](O)[C@H]5O)[C@@H](O)[C@H](O)[C@H]4O)cc3O2)cc1O	-
C[C@@H]1CC[C@H]2[C@@H](C)C(O)O[C@@H]3O[C@]4(C)CC[C@@H]1[C@]32OO4 (some centres undefined)	-82
O=C(Nc1ccccc1)c1c(O)c2cccnc2n(-c2cccc(F)c2)c1=O	-
Cc1cnn(Cc2nc(-c3ccc(NC(=O)c4ccc(Cl)s4)cc3)oc2C)c1	-
Cc1ncc(-c2ccncc2C)c(C2CCC(CNC(=O)c3oc(C)nc3C)CC2)n1 (centres undefined)	-
COc1cccc(C2(O)CCCC3CN(S(=O)(=O)c4ccccc4F)CC32)c1 (centres undefined)	-
COC(=O)c1c(NCC(C)O)c2cc(F)ccc2[nH]c1=O (centres undefined)	-
Clc1ccc(-c2[nH]ncc2CN(CCN2CCOCC2)Cc2cccnc2)cc1	-
Cc1cc(N2CCOC(CN)C2)nc(-c2ccccc2)n1 (centres undefined)	-
COc1ccc(-c2nc(NCC3CCN(CCc4ccc(F)cc4)CC3)c3ccccc3n2)cc1	-
Cn1cc2c(n1)C(COCC1CC1)CN(Cc1ccc(F)cc1)C2 (centres undefined)	-
CCCOCCN1CCN(c2ncc(C)c(N(C)C)n2)CC1	-
CC(NC(=O)c1c(O)c2cccnc2n(-c2cccc(F)c2)c1=O)c1ccc(F)cc1 (centres undefined)	-
C=CCn1c(=O)c(-c2nc(-c3ccc(OC)c(F)c3)no2)c(O)c2ccccc21	-
C=CC(=O)Nc1cccc(Nc2nc(Nc3ccc(OCCOC)cc3)ncc2F)c1	-
O=C(c1cncc(F)c1)N1CCCC(CCc2ccc(F)cc2)C1 (centres undefined)	-
Cc1cc(C)c(NC(=O)C(=O)NCCc2sc(-c3cccc(F)c3)nc2C)c(C)c1	-
CN1CCN(c2ccc(NC(=O)Nc3ccc(C(F)(F)F)cc3)cc2)CC1	-
Cc1nc2ncccn2c1C(=O)N1CC[C@@H](c2ccc3c(c2)OCO3)[C@H](O)C1	-
Cn1nc(CNc2ncccn2)c2c1CN(C(=O)c1ccccc1F)CC2	-105.5
Cc1cnn(Cc2nc(-c3ccc(NC(=O)c4ccccc4)cc3)oc2C)c1	-
SMILES	Tgondii IFNg
COC(=O)C(NC(=O)Cc1ccncc1)c1cccc(C)c1 (centres undefined)	-
O=C(c1ccccc1Cl)N1CCC2(CC1)Nc1ccc(Cl)cc1-n1cccc12	-
Cc1cc(-c2ccccc2CN2CCOCC2)cnc1-n1cnnc1	-
O=C(CSc1nc2c(c(=O)n1-c1ccccc1)SCC2)Nc1ccc(-c2ccccc2)cn1	-72.7
CCc1ccccc1NC(=O)Cn1ncc2c(N3CCN(c4ccccn4)CC3)ncnc21	-
N#Cc1ccc(N2CC3(CCN(C(=O)c4cnccn4)C3)CC2=O)cc1 (centres undefined)	-
CN(C)CCOc1ccc(/C(=C(/CCCl)c2ccccc2)c2ccccc2)cc1	-88
COc1ccccc1N1CCN(Cc2nc(-c3ccc(Br)cc3)cs2)CC1	-72
CN1CCn2c(-c3ccccc3)cnc2C12CCN(S(=O)(=O)c1ccccc1)CC2	-107.8
COC[C@H]1CCCN1Cc1cccc(C(=O)Nc2cc(C)cc(C)n2)c1	-
COc1ccccc1CNC(=O)c1cc2cc(S(=O)(=O)N(C)C)ccc2n1Cc1ccncc1	-
CCN1C[C@@H](COC)[C@@]2(CCN(C(=O)CC3Cc4ccccc4C3)C2)C1	-
C=CCn1cc(CNCc2ccc(F)cc2Cl)c(C)n1	-
C[C@@H]1CN([C@H](C)CO)S(=O)(=O)c2ccc(C#CC3(O)CCCC3)cc2O[C@@H]1CN(C)C(=O)Nc1cccc(F)c1	-99
O=C(NCCc1csc(-c2ccc(Cl)cc2)n1)c1cccc(F)c1	-
Cc1nc(-c2cc(NCc3ccccn3)nc3[nH]ccc23)cc(C(C)C)n1	-
Nc1ccccc1NC1CCN(Cc2ccccc2)CC1	-
CCO[C@@H]1CCN(S(=O)(=O)N(C)C)[C@@H]2CCO[C@H]21	-82.5
CC(C)C(=O)N1CC2CC1CN(C(=O)c1ccco1)C2 (centres undefined)	-
CCO[C@@H]1CO[C@@]2(CCCN(C(=O)c3ccc4ncccc4c3)C2)C1	-
COc1cc(C(F)(F)F)nc2ccc(C#CCOC(=O)Nc3cccc(Cl)c3)cc12	-108.7
CCn1c(CC2CCN(C(=O)C3COc4ccccc4O3)CC2)nn(C)c1=O (centres undefined)	-
CS(=O)(=O)N1CCC2OCCCC2(COCc2ccncc2)C1 (centres undefined)	-
Cc1noc(C)c1CCNc1ncc2c(n1)c1ccc(Cl)cc1n1ccnc21	-72.5
CC1CCN(S(=O)(=O)c2ccc3c(ccc(=O)n3CC(=O)Nc3ccc(F)c(Cl)c3)c2)CC1	-
SMILES	Tgondii IFNg
CN(Cc1cccnc1)C1CCN(C(=O)c2cccnc2)C(C(=O)O)C1 (centres undefined)	-
O=C(Nc1ccc(Cl)c(Cl)c1Cl)NC1CCSC1 (centres undefined)	-75
CO[C@@H]1CN(C)C(=O)c2cc(NC(=O)c3cccc(F)c3)ccc2OC[C@@H](C)N(C)C[C@@H]1C	-75
Nc1ncc(Cc2ccccc2F)s1	-
COc1ccc(Nc2nc(-c3nnc(-c4ccc(Cl)cc4)o3)nc3ccccc23)cc1	-
Nc1nc2ccc(OC(F)(F)F)cc2s1	-94!
O=C(O)CCNC(=O)c1ccccc1	-
CNC(=O)c1ccc(Nc2ncc(C(F)(F)F)c(NCc3nccnc3N(C)S(C)(=O)=O)n2)cc1	-84.6
CN1CCCN(C(=O)c2ncn3c(C4CCN(S(C)(=O)=O)CC4)ccnc23)CC1	-
COCc1nc(NC(C)Cc2ncccc2C)c2cnn(C)c2n1 (centres undefined)	-
Cn1ccc2c(-c3ccccc3C(N)=O)ccnc21	-
CCN1[C@@H]2CCN(C(=O)CC3CC3)CC[C@@H]2Oc2ccccc2S1(=O)=O	-
CC(=O)CSc1nnc(CSc2cc(C(F)(F)F)nc3ccccc23)n1C	-
CC(C)(C)c1cc(CN2CCN(c3nccc4ccccc34)CC2)[nH]n1	-
O=C(CN1C(=O)CCc2cc(S(=O)(=O)N3CCCCC3)ccc21)Nc1cccc(Cl)c1	-88
Cc1noc(C)c1NC(=O)N(C)C[C@H]1Oc2cc(C#CCN(C)C)ccc2S(=O)(=O)N([C@H](C)CO)C[C@@H]1C	-
C=CCN(Cc1ccc(F)cc1)C(=O)C1CCN(CC(N)=O)CC1	-
CC1CCN(c2ncnc3c2cnn3CC(=O)NCc2cccnc2)CC1	-
Cc1oc(-c2ccccc2)nc1Cn1nc2n(Cc3ccc(F)cc3)c(=O)c3nn(C)cc3n2c1=O	-
COc1cccc(NC(=O)Cn2c(=O)ccc3cc(S(=O)(=O)N4CCCC4)ccc32)c1	-
C[C@H]1CN([C@@H](C)CO)C(=O)c2ccccc2-c2ccccc2CO[C@H]1CN(C)C(=O)NC1CCCCC1	-
CC(CN1CCOCC1)NC(=O)CCc1nc2cc(Cl)ccc2n1C (centres undefined)	-
COC(=O)c1c(NCCc2cccs2)c2ccc(F)cc2[nH]c1=O	-
Cc1cccc(C(=O)N2CCC3(CCN3Cc3cnn(C)c3)C2)c1 (centres undefined)	-
CNCCn1c(=O)c2cc(OC)c(OC)cc2c2cnc3cc4c(cc3c21)OCO4	-80
Cc1ccc(Nc2nc(C(=O)NCc3cccnc3)nc3ccccc23)cc1	-81.7
COc1ccc(-c2nc3c(s2)CN(S(=O)(=O)c2ccc(C(C)(C)C)cc2)CC3)cc1	-
C=CC(=O)Nc1ccc2c(c1)CCC(=O)N2CCC	-
CC(C)Cc1cc(C(=O)N2CCCC2Cn2cccn2)on1 (centres undefined)	-
COc1ccc(C)cc1NC(=O)N1CCc2nc(-c3ccc(C)cc3)sc2C1	-
